# Screening data (PubChem BioAssay)
# FBPA Giardia inh: blocks Giardia fructose-bisphosphate aldolase activity | purified Giardia FBPA | hit rate 0.71% among 290,000 | AID 2451 | A8B2U2 | Potency, µM (series often up to 59.6 µM), for the others: at the top dose activity, negative = inhibition, hits mostly inhibitors; also: potency is read from the fitted curve at half-maximal effect; % is scaled to controls: 0 for no effect and ±100 for the full control effect; nearly all actives have a fitted effect of over 55% in size
# Target sequence (A8B2U2 whole entry, looked up): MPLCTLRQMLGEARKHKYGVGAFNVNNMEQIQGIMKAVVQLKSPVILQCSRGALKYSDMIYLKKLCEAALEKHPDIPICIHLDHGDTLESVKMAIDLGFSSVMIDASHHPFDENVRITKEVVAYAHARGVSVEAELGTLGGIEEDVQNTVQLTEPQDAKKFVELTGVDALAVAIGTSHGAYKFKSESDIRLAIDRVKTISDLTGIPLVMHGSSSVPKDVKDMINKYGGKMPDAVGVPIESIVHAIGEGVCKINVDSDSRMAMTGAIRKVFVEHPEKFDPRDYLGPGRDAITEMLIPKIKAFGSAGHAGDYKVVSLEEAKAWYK
#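 40 nM FBPA preincubated 10 min at RT with compound (up to 57.5 uM final), then substrate plus GAPDH/TPI/NAD/arsenate coupling and diaphorase/resazurin added. Fluorescence read after 20 min at RT, 525/598 nm.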
# NS1 function inh: blocks influenza NS1 protein function | Potency, µM (top dose mostly 46.1 µM), inactives show top-dose activity, positive = more growth | hit rate 0.4% among 270,000; calls by dose curve; also: potency is read from the fitted curve at half-maximal effect; actives are rising curves; nearly all actives have a fitted effect of over 50% in size
#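 OD600 was taken as the measure of yeast growth restored by compound in an NS1-expressing S. cerevisiae strain. Cells had been washed out of glucose medium and diluted 1:100 into galactose -URA medium, pH 6.0.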
# Pf growth 96h: P. falciparum growth inhibition at 96 hours; P. falciparum luciferase reporter growth, 96 h; Potency, µM (series often up to 28.7 µM), for the others: top-dose activity change, negative = inhibition, actives largely listed as inhibitors; hit rate 6.9% among 320,000; also: potency is read from the fitted curve at half-maximal effect; % is scaled to controls: 0 for no effect and ±100 for the full control effect
#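 Plates of compound plus infected erythrocytes (2% hematocrit, 0.05% parasitemia final) incubate 96 hours, 37 C, 5% CO2. Detection reagent added; reduced luminescence from the parasites' luciferase reporter flags inhibition.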
# Shiga inhibitor: inhibitors of Shiga toxin in Vero cells | Vero cells, Shiga toxin protein synthesis inhibition reporter | AID 2315 | inhibition, % at 38.7 µM | hit rate 9.2% among 290,000; in the data active = inhibition mostly above about 28%, no sharp cut-off; inactive = mostly below about 43%; also: 0% is about no effect
# Pf growth 48h: P. falciparum growth inhibition at 48 hours (one generation); AID 504832; Potency, µM (top dose mostly 28.7 µM), for inactives: at the highest dose activity change, negative = inhibition, hits mostly inhibitors; P. falciparum luciferase growth in erythrocytes, 48 h; hit rate 5.9% among 310,000; also: potency is read from the fitted curve at half-maximal effect; % is scaled to controls: 0 for no effect and ±100 for the full control effect
#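 A one-generation exposure of luciferase-tagged malaria parasites in RPMI 1640/Albumax erythrocyte culture, 37 C and 5% CO2. Inhibition is inferred from decreased luminescence after adding detection reagent.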
# Cycloheximide cs: counter-screen hit for Shiga toxin inhibitors, cycloheximide. cell reporter, cycloheximide protein synthesis inhibition counterscreen. max response, %. hit rate 12% among 300,000. AID 2314; in the data active = max response mostly above about 13%, no sharp cut-off; inactive = mostly below about 14%; also: read at 38.3 µM for the half of the compounds with a filed dose; 0% is about no effect
# * = called active by the depositor; ? = inconclusive; nt = no result given; + = active, no number; ! = a repeat was not active; [ ] = another dose, or the depositor's remark. Shown are actives, neighbours in structure and some others; about 21% of the full set was active somewhere. Unless noted, calls follow the shape of the dose curve; as a rule, active = well fitted curve in the direction sought with a large enough effect; inconclusive = small, poorly fitted or top-dose-only effect, or another doubt; inactive = no such curve, though single readings can be large; an effect the other way counts as inactive or inconclusive.
SMILES,FBPA Giardia inh,NS1 function inh,Pf growth 96h,Shiga inhibitor,Pf growth 48h,Cycloheximide cs
Cc1cc(C(=O)OCC(=O)N2CC(=O)Nc3ccccc32)c(C)n1-c1ccccc1,0%,-18%,?,10,?,8
COc1ccc(S(=O)(=O)Nc2cccc3cccnc23)c([N+](=O)[O-])c1,nt,nt,nt,-7,nt,31
COc1ccc2c(c1)OC[C@H]1[C@H]2N2C(=O)c3cc(Cl)ccc3NC(=O)[C@@]2(C)[C@H]1c1ccccc1,nt,nt,3.3µM*,nt,9.3µM*,nt
Cc1ccc(S(=O)(=O)NN2C(=O)c3ccccc3NC2c2cccc(O)c2)cc1 (centres undefined),-8%,nt,?,-4,-17%,9
COc1ccc(-n2c(SC)nc3ccccc3c2=O)cc1,3%,-14%,?,3,0%,2
COC(=O)c1cccc(C23CC4(C2)[C@H](CN(C)[C@@H]4c2ccccc2)C3c2ccc(Cl)nc2)c1 (some centres undefined),0%,nt,nt,nt,nt,nt
O=C(Nc1ccccc1N1CCOCC1)c1cccnc1Cl,6%,nt,2%,-4,-10%,3
O=C(Cc1coc2ccc3ccccc3c12)NC1CCCc2ccccc21 (centres undefined),1%,2%,?,-7,?,0
O=C(Nc1cccc2nsnc12)c1cccs1,-14%,-118%,?,99*,132%,35*
O=C(CN1CCN(C2CCCCC2)CC1)c1ccc2cc[nH]c2c1,-18%,-56%,4.7µM*,-2,nt,-3
Nc1ccc(-c2nc3nc(N)nc(N)c3nc2-c2ccc(N)cc2)cc1,1%,2%,?,-3,10µM*,1
CC(=O)N[C@H](C(=O)O)C(C)(C)SN=O,1%,-7%,nt,nt,nt,nt
CC(=O)NC1=C(OS(=O)(=O)c2ccc(C)cc2)CN(C)C1=O,nt,-6%,nt,nt,nt,nt
COc1cccc(C2/C(=C(/O)c3ccc4c(c3)OCO4)C(=O)C(=O)N2CCN2CCOCC2)c1 (centres undefined),nt,21%,?,10,-4%,9.6*
COC(=O)C1=C(c2ccccc2OCc2ccccc2)C[C@@H]2CC[C@H]1N2C(=O)NCCCOC(C)C,nt,nt,5.2µM*,nt,?,nt
Cc1ccc(/C=C\c2nccc3c2[nH]c2ccccc23)cc1,-7%,-44%,?,59,2.6µM*,33*
CCCCCCNC(=O)c1cn(CC)c2cc(N3CCN(C)CC3)c(F)cc2c1=O,9%,5%,2.6µM*,-9,4.7µM*,-4
COc1ccc(-c2nc3cnc(Nc4cccc(OC)c4)nc3n(C3CC3)c2=O)cc1,-12%,nt,nt,nt,nt,nt
CC(=O)c1c(Cl)nc2cccc3c2c1-c1ccccc1C3=O,6%,-13%,-2%,-11,-8%,-3
CCOC(=O)COc1ccccc1/C=C\[N+](=O)[O-],-10%,-64%,107%,-20,15µM*,-11
Cc1cccc(NC(=O)Cn2c(/C=C/c3ccccc3)nc3ccccc32)c1,-2%,8%,?,111*,119%,28*
Nc1c(C(=O)Nc2ccc(Cl)cc2)sc2nc(N3CCOCC3)c3c(c12)CCCC3,nt,17%,?,27,-10%,-8
Cn1nnnc1SCCNC(=O)C1CCC(=O)N(Cc2ccc(Cl)cc2)C1 (centres undefined),5%,-1%,?,-4,18%,-1
Cc1cc(NC(=NC2CC2)c2ccccc2)n(-c2ccccc2)n1,0%,nt,?,-7,?,-4
Cc1ccc(C(=O)Nc2cccnc2)cc1S(=O)(=O)N1CCCCC1,5%,-2%,2.1µM*,-5,?,2
SMILES,FBPA Giardia inh,NS1 function inh,Pf growth 96h,Shiga inhibitor,Pf growth 48h,Cycloheximide cs
O=C(O)c1ccc([N+](=O)[O-])c(P(=O)(O)O)c1,nt,-2%,nt,nt,nt,nt
O=C(NCCCCCCNC(=O)ON=C1CCCCC1)ON=C1CCCCC1,1%,nt,nt,27*!,nt,27*!
O=C(Nc1ccon1)c1cc(-c2ccccc2)nc2ccccc12,6%,-61%,nt,16,7.4µM*,-3
CN(C)C1C(=O)C(C(N)=O)C(=O)C2(O)C(=O)C3C(=O)c4c(O)cccc4C(C)(O)C3C(O)C12 (centres undefined),?,nt,3µM*,-5,9.5µM*,-2
O=C1/C(=C\c2cccs2)Sc2ccc3ccccc3c21,7%,-5%,12%,84*,105%,48*
COc1ccc(-c2nnc(SCC(=O)N3c4ccccc4Sc4ccccc43)o2)cc1,-3%,13%,18%,-3,-27%,2
COc1cc2c(cc1OC)C(COc1ccccc1OC)N(C(=O)C(C)C)CC2 (centres undefined),0%,nt,10µM*,-11,?,-2
COC(=O)C1=C(c2cccc(OCc3ccccc3)c2)C[C@@H]2CC[C@H]1N2C(=O)NCc1ccc(C(C)(C)C)cc1,nt,nt,?,nt,3.7µM*,nt
Cc1ccccc1/C(N)=N/OC(=O)c1ccc(F)cc1,0%,-62%,?,107*,-39%,47*
COc1ccccc1C(=O)NC(CCSC)C(=O)NNC(=O)C(C)Oc1ccccc1F (centres undefined),nt,nt,?,nt,-26%,nt
CCN1CCN(c2cc(C)c3cc(NC(=S)N(C)Cc4ccccc4)ccc3n2)CC1,7%,-3%,28%,-6,?,10
CCOCCCn1c(=N)c(C(=O)NCc2ccc3c(c2)OCO3)cc2c(=O)n3cccc(C)c3nc21,nt,4%,12%,-3,1µM*,-3
CCNC(=S)N(CCc1c(C)[nH]c2ccc(Cl)cc12)Cc1cccnc1,11%,1%,?,-2,12µM*,-3
CCCCNC(=O)c1cc2c(=O)n3cccc(C)c3nc2n(CCN2CCOCC2)c1=N,-6%,0%,?,10,3.7µM*,-4
CC(=O)Nc1ccc2c(c1)C(=O)c1ccccc1C2=O,-4%,-71%,nt,84*,284%,51*
Cc1cc(OCC(=O)Nc2ccncc2)c(C)cc1Br,5%,-81%,nt,-4,-13%,-1
CCCC1(C(=O)OC)C=C2C(=C(C)C(=O)C2C)CN1 (centres undefined),-28%,nt,nt,nt,nt,nt
CCC(=O)Nc1cc(C(=O)OCC(=O)c2ccccc2)ccc1C,3%,-7%,261%,+,229%,53*
CCOc1ccccc1-c1nc(-c2ccc(NC(=O)Cc3ccccc3OC)cc2)no1,-8%,-15%,3.7µM*,-6,13µM*,7
CC1(C)Cc2c(sc(NC(=O)C(C)(C)C)c2C#N)C(C)(C)N1,-3%,3%,3.3µM*,17,?,-2
CCC(=O)Nc1ccc2c(c1)Cc1cc(NC(=O)CC)ccc1-2,-2%,7%,0%,-9,8%,-3
COc1cccc(C(=O)/C=C/Nc2ccc(S(=O)(=O)Nc3nc(C)cc(C)n3)cc2)c1,1%,-12%,2.1µM*,-4,-2%,10
O=C1c2ccccc2C(=O)N1Cc1ccccn1,8%,nt,10%,-1,27%[5.75 µM],-1
